Results published in paper PMC7822874, “Chemoprotective antimalarials identified through quantitative high-throughput screening of Plasmodium blood and liver stage parasites” (Scientific Reports, 2021).
Read-outs that look alike come from different tables or passages of the source.

Test system: P. berghei-ANKA-GFP-LucCON liver stage parasites in HepG2-A16-CD81EGFP cells
Conditions: 48 h

Row | Structure (SMILES) | % viability (1 µM) | % viability (3 µM)
1 | COC(=O)C1=C(C)NC(C)=C(C(=O)OCCCN2CCC(c3ccccc3)(c3ccccc3)CC2)C1c1cccc([N+](=O)[O-])c1 (stereo not shown) [NCGC00163135] | 0.1886 | 0.1117
2 | COc1ccc(-c2c[n+](CC(=O)c3cccs3)c3n2CCC3)cc1 [MLS000333575] | 1.153 | 0.8461
